Drawing on PubChem BioAssay (NCI), this text covers growth for 40 compounds.

About 83,000 compounds went through this panel and 20% of them were active in at least one assay; those are over-represented in the sample as a whole.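 Single-dose data. Exposure time 48 hours. Values below 10 considered active.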 Unmarked numbers belong to inactive results. The source made the active and inactive calls.

For this assay, the system named is T-47D breast. As to the kind of experiment: NCI-60 one-dose screen, 48 h (100 = growth as untreated, 0 = no growth, -100 = all killed). The following applies: 10 µM unless noted. The protocol: Growth inhibition of the T-47D human tumor cell line is measured as a screen for anti-cancer activity. Cells are grown in 96 well plates and exposed to the test compound for 48 hours. Compounds are tested at a single concentration, which is 10^-5 M for most compounds. The reported endpoint is percent growth (GI% or GIPRCNT), where numbers from 0 - 100% represent growth inhibition, and numbers from -100% - 0 represent cell death. For example, a value of 40 represents 60% growth inhibition. A value of 0 means no net growth occurred over the course of the experiment. A value of -40 indicates 40% of cells at the beginning of the experiment died by the end of the experiment. A value of -100 means all cells are dead at the end of the experiment.
NCI-60 Human Tumor Cell Lines Screen was performed using the standard one-dose NCI protocol, which is described in more detail at https://dtp.cancer.gov/discovery_development/nci-60/default.htm.
Compounds with GIPRCNT values below 10 were considered active. Activity score was based on GIPRCNT using the following formula: […]
Score is 0 for GIPRCNT values of 100 or above, 50 for GIPRCNT values of 0, and 100 for GIPRCNT values of -100.
Regarding `COc1cc2c(cc1OC)C(Sc1ccc(SC)cc1)c1c(nc(N)c(C#N)c1N)O2` (stereo not given), the growth was -47.1% (active).

In the case of `Cc1ccc(OC(=O)c2ccc(Cl)cc2)cc1`, the growth is 103%.

As to `COc1cc(-c2nn(-c3ccc(Br)cc3)cc2C(=O)O)ccc1O`, the growth is 98.5%.

As for `CSc1nc(NCCO)c(C#N)c(-c2cccc([N+](=O)[O-])c2)n1`, the growth is 94.1%.

`COc1cccc(-c2nn(C(C)(C)C)cc2-c2ccnc(NCCCNS(=O)(=O)c3ccc(C)cc3)c2)c1`: the growth was 98.1%.

For `COc1ccc(-c2nc(SCC(=O)Nc3ccc(C(=O)/C=C/c4ccc(Cl)cc4)cc3)[nH]c(=O)c2C#N)cc1`, the growth was 61.8%.

With `COc1ccc(C2Nc3c(c(C(C)(C)C)nn3-c3ccccc3)C(=O)CS2)cc1` (stereo not given), the growth was 96.5%.

For the compound `O=C(/C=C/c1cc(CN2CCOCC2)c(O)c2ncccc12)c1cc(CN2CCOCC2)c(O)c2ncccc12`, the growth is 7.07% (active).

Turning to `COc1ccc2cc(-c3nn(-c4ccc(C(=O)O)cc4)cc3CO)ccc2c1`, the growth is 98.5%.

On to `COc1cc(-c2ccc3c(c2)NC(=O)/C3=C\c2ccc[nH]2)ccc1O`, for which the growth was 35.2%.

In the case of `COc1cc(-c2nc3ccccc3[nH]2)ccc1OCc1nnc(-c2ccc(CC(C)C)cc2)o1`, the growth is 57.2%.

In the case of `COc1cccc(-c2nc3sccn3c2-c2ccnc(NCCNS(=O)(=O)c3ccc(F)cc3)c2)c1`, the growth is -4.43% (active).

For the compound `O=C1/C(=C/c2ccc(Cl)cc2)SC(=S)N1CCc1ccc(O)cc1`, the growth was 54.2%.

In the case of `O=C1c2c(O)cc(O)cc2-c2c(-c3ccc(O)cc3)oc3cc(O)cc1c23`, the growth was 8.47% (active).

Regarding `O=C1c2cccc3cccc(c23)C(=O)N1CCCCN1CCN(CCCCOc2ccc(-c3nc4ccc(N5CCOCC5)cc4[nH]3)cc2)CC1`, the growth is 77.2%.

In the case of `CC(=O)c1cc2c(N)c(C(=O)Nc3cccc(F)c3C)sc2nc1C`, the growth is 80.6%.

Turning to `N#Cc1c(-c2ccc(Cl)cc2)nc(N=Nc2c(O)[nH]c3ccc(Cl)cc23)nc1N1CCOCC1`, the growth was 99.8%.

In the case of `COc1ccc(CN2c3ccccc3Oc3ccccc32)cc1O`, the growth was 30.6%.

On to `C#CCOc1ccc2ncnc(NCc3cccc(NC(=O)CCl)c3)c2c1`, for which the growth is 33.2% [8.25 µM].

With `Cc1ccc(C2Oc3ccccc3C3CC(c4cccs4)=NN32)cc1` (stereo not given), the growth is 94.7%.

In the case of `CN1CCN(CCCOc2cccc3nc(Nc4cc(Cl)cc(Cl)c4)ccc23)CC1`, the growth is -25.3% (active).

On to `C=CC(=O)Nc1cccc(-c2nc(SC)nc(Nc3cccc(OC)c3)c2C#N)c1`, for which the growth is 38.5%.

Take `Cc1cc(N2CCN(C)CC2)nc(NC2CCCC(Nc3ccnc4cc(Cl)ccc34)C2)n1` (stereo not given): the growth was -48.5% (active).

On to `O=C(COc1ccc(/C=C2\CSc3ccccc3C2=O)cc1)Nc1nccs1`, for which the growth is 90%.

For `Cc1nc2c3c(-c4ccccc4)c(-c4ccccc4)oc3ncn2n1`, the growth is 70%.

As to `OCC(O)c1nc2ccc3[nH]ncc3c2c2c1CCCC2` (stereo not given), the growth is 14%.

With `CC1C(/C=N/Nc2ccccc2)C(C#N)(C#N)C1(C#N)C#N` (stereo not given), the growth is 79.3%.

For `COc1ccc(-n2nc(C)c3c(Nc4ccc(NC(=O)Nc5ccc(Cl)c(C(F)(F)F)c5)cc4)ncnc32)cc1`, the growth was 1.89% (active).

Regarding `Cn1c(NCCc2ccc(O)c(O)c2)nc2c1c(=O)n(Cc1ccc(Cl)c(Cl)c1)c(=O)n2C`, the growth is 58%.

In the case of `CCNC(=O)Oc1ccc(/C(=C(\C)c2ccc(Cl)cc2)c2ccc(OCCN3CCCCC3)cc2)cc1`, the growth was 27.8%.

Take `CC(C)n1c(/C=C/[C@@H](O)C[C@@H](O)CC(=O)O)c(-c2ccc(F)cc2)c2ccccc21`: the growth is 72.7%.

In the case of `COC(=O)[C@@H]1CCCN1C(=O)[C@@H]1CCCN1C(=O)[C@H](Cc1ccccc1)NC(=S)Nc1cc(C(F)(F)F)cc(C(F)(F)F)c1`, the growth is 92.3%.

For `Cc1cc(N2CCOCC2)nc(NCc2cc(Nc3ccnc4cc(Cl)ccc34)ccc2F)n1`, the growth is -34.9% (active).

`COc1cccc(/C=C2\Oc3cc(OCCN4CCCC4)ccc3C2=O)c1`: the growth was 91.4%.

Consider `CCNC(=O)Oc1ccc(/C(=C(\C)c2ccc(Cl)cc2)c2ccc(OCCN(CC)CC)cc2)cc1`, for which the growth was 25.5%.

With `O=c1cc(CSc2nnc(SCc3cc(=O)oc4c3ccc3ccccc34)o2)c2ccc3ccccc3c2o1`, the growth is 78.6%.

Consider `Cc1nn(-c2ccc(F)cc2)c2ncnc(Nc3ccc(NC(=O)Nc4ccc(Cl)c(C(F)(F)F)c4)cc3)c12`, for which the growth is 2.53% (active).

As to `COc1cc2nc(N3CCCC3)nc(NCC3CCCCC3)c2cc1OC`, the growth was -49.9% (active).

Regarding `COc1ccc(NC(=O)c2ccc(/C=C/C(=O)c3ncc[nH]3)cc2)cc1`, the growth is 68.5%.

As for `O=C(Cc1ccccc1Nc1c(Cl)cccc1Cl)NN1C(=O)/C(=C/c2ccc(Br)cc2)SC1=S`, the growth was 107%.
